Eight compounds from PubChem BioAssay (NCI) can be followed below.

Test systems include NCI-H23 lung; NCI-H226 lung; NCI-H322M lung; HOP-62 NSCLC; NCI-H460 lung; HOP-92 NSCLC; NCI-H522 lung; A549/ATCC NSCLC; 786-0 renal; COLO 205 colon; DU-145 prostate; K-562 leukemia; MALME-3M melanoma; MDA-MB-231 breast; SF-268 CNS; SF-295 CNS; SF-539 CNS; UACC-257 melanoma; M14 melanoma; RXF 393 renal.
Common to all, as to assay: NCI-60 one-dose screen, 48 h (100 = growth as untreated, 0 = no growth, -100 = all killed)
Conditions in all cases: 10 µM unless noted

Compounds without any hit were thinned out: in the full panel of roughly 83,000, 20% have a hit.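 The endpoint reported here, percent growth, reads 100 for growth as untreated, 0 for no net growth and -100 for all cells dead.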 A number with no mark means an inactive call. The source made the active and inactive calls. Rule for the calls: active = growth percent below 10; inactive = the rest.

With `COc1cc(C=C2c3ccccc3C(=O)c3ccccc32)ccc1OCCCCOc1cc2c(cc1OC)C(=O)N1CCCC1C=N2` (centres undefined), the growth was -52.7% (active) in the assay on NCI-H23 lung; -66.4% (active) in the assay with NCI-H226 lung; 13.3% in the assay on NCI-H322M lung; -62.5% (active) in the assay with HOP-62 NSCLC; -77% (active) in the assay with NCI-H460 lung; -59.4% (active) in the assay with HOP-92 NSCLC. Further, the growth in the assay with NCI-H522 lung was -53.1% (active); in the assay on A549/ATCC NSCLC, -37.8% (active); with 786-0 renal, -100% (active); with COLO 205 colon it was -93.9% (active); in the assay on DU-145 prostate it was -92.7% (active); in the assay with K-562 leukemia, -15.4% (active). Also, the growth in the assay on MALME-3M melanoma was -28.8% (active); in the assay on MDA-MB-231 breast, -23.7% (active); with SF-268 CNS it was -59.9% (active); in the assay with SF-295 CNS it was -42.2% (active); in the assay on SF-539 CNS, -70.9% (active); with UACC-257 melanoma it was -73.3% (active). In the assay on M14 melanoma, the growth was -66.7% (active).
Turning to `COC(=O)CC12CC(NC(=O)c3csc([C@@H](C[C@H](C(C)C)N(C)C(=O)[C@@H](NC(=O)[C@H]4CCCCN4C)C(C)C)OC(C)=O)n3)(C1)C2`, the growth in the assay on NCI-H23 lung was 21.3%; in the assay with NCI-H226 lung it was 23.1%; with NCI-H322M lung, 43%; with HOP-62 NSCLC it was 6.8% (active); with NCI-H460 lung, 7.76% (active); in the assay on HOP-92 NSCLC, 35.7%. The growth in the assay with NCI-H522 lung was 10.8%; with A549/ATCC NSCLC, 18%; in the assay with 786-0 renal, 12%; in the assay on COLO 205 colon, -54.7% (active); in the assay with DU-145 prostate it was 14%; with K-562 leukemia, 9.94% (active). Moreover, the growth with MALME-3M melanoma was 51%; with MDA-MB-231 breast, 6.67% (active); in the assay on SF-268 CNS, 26.1%; in the assay with SF-295 CNS it was -7.27% (active); in the assay on SF-539 CNS it was -12.8% (active); in the assay on M14 melanoma, 7% (active).
On to `CN(C)C(=O)Oc1ccccc1-c1ccccc1`, for which the growth with NCI-H23 lung was 102%; in the assay on NCI-H226 lung, 96.4%; with NCI-H322M lung, 111%; with HOP-62 NSCLC, 98.6%; in the assay on NCI-H460 lung, 109%; in the assay on HOP-92 NSCLC, 95.7%. In addition, the growth was 101% in the assay on NCI-H522 lung; 87.7% in the assay with A549/ATCC NSCLC; 106% in the assay with 786-0 renal; 103% with COLO 205 colon; 111% in the assay on DU-145 prostate; 89.5% in the assay with K-562 leukemia. For the same compound, the growth in the assay with MALME-3M melanoma is 110%; in the assay on MDA-MB-231 breast it was 110%; in the assay with SF-268 CNS it was 102%; in the assay on SF-295 CNS, 97.4%; in the assay with SF-539 CNS, 103%; in the assay with M14 melanoma it was 103%.
Consider `Nc1ccc2c(c1)oc1ccccc12`, for which the growth in the assay on NCI-H23 lung is 97.3%; with NCI-H226 lung it was 93.1%; in the assay with NCI-H322M lung it was 102%; with HOP-62 NSCLC, 103%; in the assay with NCI-H460 lung, 111%; in the assay on HOP-92 NSCLC, 89.4%. Besides, the growth in the assay with NCI-H522 lung is 95.9%; in the assay with A549/ATCC NSCLC it was 89%; with 786-0 renal it was 95.7%; in the assay on COLO 205 colon, 123%; with DU-145 prostate it was 103%; with K-562 leukemia, 89.5%. For the same compound, the growth in the assay with MDA-MB-231 breast is 80.2%; in the assay with RXF 393 renal, 92.4%; in the assay with SF-268 CNS, 83.3%; in the assay on SF-295 CNS, 102%; in the assay with SF-539 CNS it was 104%; with UACC-257 melanoma, 92.6%. Further, in the assay on M14 melanoma, the growth was 101%.
Take `COC(=O)[C@@H](C)C[C@H](Cc1cn(C)c2ccccc12)NC(=O)c1csc([C@@H](C[C@H](C(C)C)N(C)C(=O)[C@@H](NC(=O)[C@H]2CCCCN2C)C(C)C)OC(C)=O)n1`: the growth was 31.9% in the assay with NCI-H23 lung; 18% with NCI-H226 lung; 37.8% in the assay on NCI-H322M lung; 7.44% (active) with HOP-62 NSCLC; 7.12% (active) in the assay with NCI-H460 lung; 25.7% with HOP-92 NSCLC. The growth with NCI-H522 lung was -7.69% (active); with A549/ATCC NSCLC, 15.3%; with 786-0 renal, 6.49% (active); in the assay with COLO 205 colon, -58.9% (active); with DU-145 prostate, 12.4%; in the assay on K-562 leukemia, 6.65% (active). For the same compound, the growth is 50.4% with MALME-3M melanoma; 5.09% (active) in the assay with MDA-MB-231 breast; 16.6% with SF-268 CNS; -0.0499% (active) in the assay on SF-295 CNS; -8.57% (active) in the assay on SF-539 CNS; -10.2% (active) in the assay with M14 melanoma.
Turning to `CCNc1nc(Cl)nc(NCC)n1`, the growth with NCI-H23 lung was 111%; in the assay with NCI-H226 lung it was 90.4%; in the assay on NCI-H322M lung it was 100%; in the assay on HOP-62 NSCLC, 93%; in the assay on NCI-H460 lung it was 102%; in the assay on HOP-92 NSCLC, 65.1%. Besides, the growth in the assay on NCI-H522 lung is 105%; in the assay with A549/ATCC NSCLC it was 85.7%; with 786-0 renal, 108%; with COLO 205 colon, 102%; in the assay with DU-145 prostate it was 123%; in the assay on K-562 leukemia, 35.1%. The growth in the assay with MALME-3M melanoma is 133%; in the assay with MDA-MB-231 breast, 104%; in the assay on SF-268 CNS it was 102%; in the assay on SF-295 CNS, 84.1%; with SF-539 CNS it was 97.2%; in the assay with UACC-257 melanoma it was 89%. Moreover, the growth in the assay on M14 melanoma is 101%.
Turning to `O[C@H](CN1CC1)[C@@H](O)CN1CC1`, the growth in the assay on NCI-H23 lung is 65.8%; with NCI-H226 lung, 79.7%; in the assay with NCI-H322M lung it was 103%; with HOP-62 NSCLC, 61.8%; in the assay with NCI-H460 lung, 15.5%; in the assay with HOP-92 NSCLC it was 87%. Further, the growth was 93.9% with NCI-H522 lung; 66.3% in the assay on A549/ATCC NSCLC; 43.2% in the assay on 786-0 renal; 76.7% in the assay with COLO 205 colon; 39.5% with DU-145 prostate; 65.9% in the assay on K-562 leukemia. Besides, the growth with MDA-MB-231 breast is 109%; with RXF 393 renal, 77.2%; in the assay on SF-268 CNS, 45.5%; with SF-295 CNS, 19.6%; in the assay with SF-539 CNS it was 24.6%; in the assay with UACC-257 melanoma it was 86.3%. In addition, the growth in the assay on M14 melanoma is 48.9%.
For the compound `CC1(C)N=C(N)N=C(N)N1c1cccc(CCCCc2ccc(Cl)c(S(=O)(=O)F)c2)c1`, the growth in the assay on NCI-H23 lung was 28.4%; in the assay with NCI-H226 lung, 57.1%; in the assay on NCI-H322M lung, 54.9%; in the assay on HOP-62 NSCLC, 33.6%; in the assay on NCI-H460 lung it was 21.4%; in the assay with HOP-92 NSCLC it was 41.3%. The growth with NCI-H522 lung is -9.62% (active); in the assay with A549/ATCC NSCLC it was 10.6%; in the assay with 786-0 renal it was 5.96% (active); in the assay on COLO 205 colon it was 72.7%; with DU-145 prostate, 47.5%; in the assay on K-562 leukemia, 16.4%. Also, the growth in the assay with MALME-3M melanoma was 56%; in the assay with MDA-MB-231 breast, 69.8%; in the assay on SF-268 CNS it was 35.9%; with SF-295 CNS, 39%; with SF-539 CNS, 19.9%; in the assay on UACC-257 melanoma it was 33.6%. Moreover, the growth with M14 melanoma is 39%.
